This passage reports outcome and AC50 results from PubChem BioAssay (EPA / NIEHS).

Values joined by “and” are separate entries in the source; they are usually repeats but may differ in a detail not shown here. Equal entries are not always repeated. Results filed as inconclusive are left out. A structure can be active in one record and inactive in another. Active and inactive are the calls of the source. How the source made its calls: active means hit-call score of the fitted dose curve at least 0.9, where 1 is the maximum; inconclusive means response in the unintended direction; inactive means score below 0.9.

For test [1], the target named is Type-1 angiotensin II receptor (Homo sapiens) (UniProt P30556). Put plainly: NVS_GPCR_hAT1: NovaScreen (NVS) G Protein-Coupled Receptor Assay for human Angiotensin II receptor type 1 (AT1) (AID 2283263). In short, it runs like this:
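Hits from a 25 uM duplicate screen (threshold e.g. 30% inhibition) were run in concentration-response with 50 uM top concentration. Displacement of specific radioligand from KAN-TS membrane preparations measured after 3 h by filter scintillation, DMSO as baseline.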

Test [2] deals with D(1A) dopamine receptor (Homo sapiens) (UniProt P21728). Put plainly: NVS_GPCR_hDRD1: NovaScreen (NVS) G Protein-Coupled Receptor Assay for human Dopamine Receptor D1 (DRD1) (AID 2283269). In short, it runs like this: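 Cell-free radioligand binding to human DRD1 from HEK293 membranes, read 1 h after dosing by filter-based scintillation counting. Loss of signal versus DMSO baseline marks displacement. Primary screen at 25 uM single concentration in duplicate; actives followed up in concentration series.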
D(1A) dopamine receptor (Homo sapiens), sequence (P21728 whole entry, looked up): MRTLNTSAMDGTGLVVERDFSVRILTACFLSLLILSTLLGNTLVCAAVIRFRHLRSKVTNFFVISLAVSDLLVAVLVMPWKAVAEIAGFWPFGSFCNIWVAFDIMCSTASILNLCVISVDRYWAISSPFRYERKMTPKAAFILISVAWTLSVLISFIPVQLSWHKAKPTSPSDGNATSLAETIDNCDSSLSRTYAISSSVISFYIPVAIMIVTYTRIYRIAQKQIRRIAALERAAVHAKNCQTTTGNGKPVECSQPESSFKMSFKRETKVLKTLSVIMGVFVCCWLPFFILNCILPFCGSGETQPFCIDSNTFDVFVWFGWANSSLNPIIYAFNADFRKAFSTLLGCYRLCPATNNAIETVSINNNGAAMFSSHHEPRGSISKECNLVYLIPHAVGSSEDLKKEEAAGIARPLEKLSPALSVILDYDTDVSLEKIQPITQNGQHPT

Test [3] concerns the target human Adrenergic, Beta 1 Receptor (Adrb1), ADRB1 (gene 153) (UniProt P08588). Put plainly: NVS_GPCR_hAdrb1: NovaScreen (NVS) G Protein-Coupled Receptor Assay for human Adrenergic, Beta 1 Receptor (Adrb1) (AID 2283258). In short, it runs like this: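 Membranes/protein extracted from human neuroepithelioma cells, radioligand competition binding read by filtration and scintillation 2 h post-dose. Single 25 uM duplicate screen, then concentration-response follow-up; DMSO as negative control.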

Test [4] addresses human Adrenergic, Alpha 2c Receptor (Adra2C), ADRA2C (gene 152) (UniProt P18825). As to the kind of experiment: NVS_GPCR_hAdra2C: NovaScreen (NVS) G Protein-Coupled Receptor Assay for human Adrenergic, Alpha 2c Receptor (Adra2C) (AID 2283259). In short, it runs like this: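 Screened first in duplicate at 25 uM, with actives then run as concentration series. Membranes from Sf9 cells were exposed for 1 h, and displacement of radioligand was counted after filtration, using DMSO as baseline.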

Test [5] addresses human Endothelin Receptor Type A (ETA), EDNRA (gene 1909) (UniProt P25101). Put plainly: NVS_GPCR_hETA: NovaScreen (NVS) G Protein-Coupled Receptor Assay for human Endothelin Receptor Type A (ETA) (AID 2283265). In short, it runs like this:
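Binding of radioligand to membrane protein extracted from SH-SY5Y cells was read by filtration and scintillation after 3 h. Compounds were screened at 25 uM in duplicate, with hits followed up in singleton concentration series to 50 uM.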

The target in test [6] is human Dopamine Receptor D2 (DRD2), DRD2 (gene 1813) (UniProt P14416). Put plainly: NVS_GPCR_hDRD2s: NovaScreen (NVS) G Protein-Coupled Receptor Assay for human Dopamine Receptor D2 (DRD2) (AID 2283266). In short, it runs like this: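 Test compound (25 uM, duplicate in the primary screen; concentration series at follow-up) competed with radioligand for human DRD2 in CHO-derived membrane protein. Filter-based scintillation counting was done 1.5 hours after dosing, with loss of signal analysed against DMSO.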
human Dopamine Receptor D2 (DRD2), DRD2 (gene 1813), sequence (P14416 whole entry, looked up): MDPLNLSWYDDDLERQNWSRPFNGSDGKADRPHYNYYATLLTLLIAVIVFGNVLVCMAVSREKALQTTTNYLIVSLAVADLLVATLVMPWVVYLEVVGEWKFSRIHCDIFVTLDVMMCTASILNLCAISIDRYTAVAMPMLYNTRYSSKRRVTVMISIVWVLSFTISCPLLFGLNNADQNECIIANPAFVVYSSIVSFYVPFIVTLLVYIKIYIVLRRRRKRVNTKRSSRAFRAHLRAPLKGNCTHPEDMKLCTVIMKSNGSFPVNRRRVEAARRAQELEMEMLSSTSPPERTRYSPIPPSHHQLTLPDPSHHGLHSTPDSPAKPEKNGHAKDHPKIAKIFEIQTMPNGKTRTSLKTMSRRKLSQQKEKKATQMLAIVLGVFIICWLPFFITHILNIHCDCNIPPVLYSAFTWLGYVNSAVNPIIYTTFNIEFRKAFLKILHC

For test [7], the target named is human Muscarinic, M4 Receptor, CHRM4 (gene 1132) (UniProt P08173). Put plainly: NVS_GPCR_hM4: NovaScreen (NVS) G Protein-Coupled Receptor Assay for human Muscarinic, M4 Receptor (AID 2283274). In short, it runs like this: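 Filter-based scintillation counting of radioligand bound to CHO-expressed human M4 preparations after 1 h; loss of signal fitted versus DMSO. Initial duplicate testing at 25 uM, concentration-response follow-up for actives.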
human Muscarinic, M4 Receptor, CHRM4 (gene 1132), sequence (P08173 whole entry, looked up): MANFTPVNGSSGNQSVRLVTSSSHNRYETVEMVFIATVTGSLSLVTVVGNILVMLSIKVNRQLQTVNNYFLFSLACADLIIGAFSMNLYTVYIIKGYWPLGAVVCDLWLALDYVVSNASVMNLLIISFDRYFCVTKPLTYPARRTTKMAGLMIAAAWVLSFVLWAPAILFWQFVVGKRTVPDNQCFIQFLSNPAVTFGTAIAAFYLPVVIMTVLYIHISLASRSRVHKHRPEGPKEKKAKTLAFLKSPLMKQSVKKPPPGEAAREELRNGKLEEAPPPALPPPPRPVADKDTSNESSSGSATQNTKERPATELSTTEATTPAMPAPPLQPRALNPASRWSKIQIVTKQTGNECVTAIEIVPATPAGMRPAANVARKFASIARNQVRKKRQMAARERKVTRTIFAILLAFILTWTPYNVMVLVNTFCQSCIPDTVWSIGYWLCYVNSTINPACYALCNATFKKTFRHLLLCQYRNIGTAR

Test [8] has as its target human Neurokinin, NK2 Receptor, TACR2 (gene 6865) (UniProt P21452). As to the kind of experiment: NVS_GPCR_hNK2: NovaScreen (NVS) G Protein-Coupled Receptor Assay for human Neurokinin, NK2 Receptor (AID 2283278).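 Further: actives reduce bound radioligand signal relative to DMSO baseline.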 In short, it runs like this: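 CHO-derived membrane protein, radioligand displacement, filter scintillation read at 4 h post-dose. Single-point 25 uM in duplicate, then concentration series for actives; DMSO as negative control.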

For test [9], the target named is human Opioid Receptor Delta 1 (Opiate D1), OPRD1 (gene 4985) (UniProt P41143). As to the kind of experiment: NVS_GPCR_hOpiate_D1: NovaScreen (NVS) G Protein-Coupled Receptor Assay for human Opioid Receptor Delta 1 (Opiate D1) (AID 2283280). In short, it runs like this:
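Membrane preparations from CHO cells bearing the human receptor were incubated 1 h with test chemical, and bound radioligand was counted after filtration. Actives from 25 uM duplicate screening were retested in concentration-response.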

The target of test [10] is human Leukotriene B4 Receptor 1 (LTB4-BLT1), LTB4R (gene 1241) (UniProt Q15722). As to the kind of experiment: NVS_GPCR_hLTB4_BLT1: NovaScreen (NVS) G Protein-Coupled Receptor Assay for human Leukotriene B4 Receptor 1 (LTB4-BLT1) (AID 2283271). In short, it runs like this: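 Cell-free human neutrophil receptor preparation, 1 h exposure, radioligand binding read by filter scintillation counting. Single 25 uM duplicate screen, then concentration series topping at 50 uM; binding loss scored against DMSO baseline.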
human Leukotriene B4 Receptor 1 (LTB4-BLT1), LTB4R (gene 1241), sequence (Q15722 whole entry, looked up): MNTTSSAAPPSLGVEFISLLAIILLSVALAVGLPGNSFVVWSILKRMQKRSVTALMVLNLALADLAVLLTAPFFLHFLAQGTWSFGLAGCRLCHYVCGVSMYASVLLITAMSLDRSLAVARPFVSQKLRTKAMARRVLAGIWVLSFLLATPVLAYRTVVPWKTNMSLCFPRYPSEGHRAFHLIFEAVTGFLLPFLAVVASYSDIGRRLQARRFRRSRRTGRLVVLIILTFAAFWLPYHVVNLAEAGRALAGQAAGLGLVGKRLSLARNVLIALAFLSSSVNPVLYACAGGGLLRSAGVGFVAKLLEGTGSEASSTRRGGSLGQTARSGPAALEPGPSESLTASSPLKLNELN

The target of test [11] is human Purinergic Receptor P2Y, P2RY1 (gene 5028) (UniProt P47900). As to the kind of experiment: NVS_GPCR_hPY2: NovaScreen (NVS) G Protein-Coupled Receptor Assay for human Purinergic Receptor P2Y (AID 2283281). In short, it runs like this:
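Filtration scintillation readout of radioligand displacement on U937 extract, measured 1 h post-dosing. Single 25 uM duplicate screen, then singleton concentration series to 50 uM for chemicals passing threshold; DMSO as baseline.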

The target in test [12] is Muscarinic acetylcholine receptor M1 (Homo sapiens) (UniProt P11229). Put plainly: NVS_GPCR_hM1: NovaScreen (NVS) G Protein-Coupled Receptor Assay for human Muscarinic, M1 Receptor (AID 2283270). In short, it runs like this:
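Actives from a duplicate 25 uM single-point screen were retested in concentration series. Binding measured as displacement of a radioligand from CHO-derived receptor preparation, 1 h incubation, filtration and scintillation counting, analysed as signal loss against DMSO.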

Test [13] deals with Muscarinic acetylcholine receptor M3 (Homo sapiens) (UniProt P20309). Put plainly: NVS_GPCR_hM3: NovaScreen (NVS) G Protein-Coupled Receptor Assay for human Muscarinic, M3 Receptor (AID 2283272). In short, it runs like this: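 Radioligand displacement binding on human M3 receptor in CHO-derived membranes, 1 h incubation, filter-based scintillation counting. Primary screen in duplicate at 25 uM; actives followed up in concentration series; loss of signal versus DMSO.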

Test [14] addresses Muscarinic acetylcholine receptor M2 (Homo sapiens) (UniProt P08172). As to the kind of experiment: NVS_GPCR_hM2: NovaScreen (NVS) G Protein-Coupled Receptor Assay for human Muscarinic, M2 Receptor (AID 2283273). In short, it runs like this:
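CHO-expressed human M2 receptor preparation, competitive displacement of a radioligand read by filter-based scintillation counting after 1 h. Single 25 uM duplicate screen, then concentration-response follow-up of actives; DMSO baseline.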

In test [15] the target is human Endothelin Receptor Type B (ETB), EDNRB (gene 1910) (UniProt P24530). Put plainly: NVS_GPCR_hETB: NovaScreen (NVS) G Protein-Coupled Receptor Assay for human Endothelin Receptor Type B (ETB) (AID 2283267). In short, it runs like this:
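Filter-based scintillation readout of radioligand displacement, 4 h, using membranes from human astrocytoma cells. Actives from a 25 uM duplicate screen were retested in concentration-response (top 50 uM) relative to DMSO baseline.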

Test [16] addresses human Dopamine Receptor D4.4 (DRD4.4), DRD4 (gene 1815) (UniProt P21917). As to the kind of experiment: NVS_GPCR_hDRD4.4: NovaScreen (NVS) G Protein-Coupled Receptor Assay for human Dopamine Receptor D4.4 (DRD4.4) (AID 2283264). In short, it runs like this: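 Filter-binding assay with a tritiated or iodinated ligand, cell-free receptor prepared from CHO, 1 hour. Loss of bound radioactivity versus DMSO; single 25 uM duplicate screen, then concentration-response for actives.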

Test [17] addresses Neuropeptide Y receptor type 2 (Homo sapiens) (UniProt P49146). As to the kind of experiment: NVS_GPCR_hNPY2: NovaScreen (NVS) G Protein-Coupled Receptor Assay for human Neuropeptide Receptor Y2 (NPY2) (AID 2283277). In short, it runs like this: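 Chemicals were first tested in duplicate at 25 uM, then actives in singleton concentration series to 50 uM. Tracer binding to SK-N-MC-derived protein measured cell-free after 1 h via filter scintillation; signal loss relative to DMSO.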

Test [18] has as its target human Adrenergic, Beta 3 Receptor (Adrb3), ADRB3 (gene 155) (UniProt P13945). Put plainly: NVS_GPCR_hAdrb3: NovaScreen (NVS) G Protein-Coupled Receptor Assay for human Adrenergic, Beta 3 Receptor (Adrb3) (AID 2283262). In short, it runs like this: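 A cell-free filter binding assay read by scintillation counting, with displacement of a specific radioligand measured after 1 hour. The receptor source was SK-N-MC extracts (cells pretreated with isoproterenol and 8-bromo-cAMP). Compounds were first tested at 25 uM in duplicate and then in concentration series.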

human Dopamine Receptor D4.4 (DRD4.4), DRD4 (gene 1815), sequence (P21917 whole entry, looked up): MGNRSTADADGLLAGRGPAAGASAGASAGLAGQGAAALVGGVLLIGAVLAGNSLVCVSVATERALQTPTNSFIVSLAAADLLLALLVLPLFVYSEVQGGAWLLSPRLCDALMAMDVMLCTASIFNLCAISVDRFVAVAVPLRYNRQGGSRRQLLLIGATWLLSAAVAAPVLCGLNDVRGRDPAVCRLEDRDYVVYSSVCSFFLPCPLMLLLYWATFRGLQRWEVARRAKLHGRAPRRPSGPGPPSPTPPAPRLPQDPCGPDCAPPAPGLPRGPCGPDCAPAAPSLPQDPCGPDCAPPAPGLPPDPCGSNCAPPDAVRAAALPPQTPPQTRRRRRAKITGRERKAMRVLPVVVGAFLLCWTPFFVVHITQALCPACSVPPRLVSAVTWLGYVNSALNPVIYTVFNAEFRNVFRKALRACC
Neuropeptide Y receptor type 2 (Homo sapiens), sequence (P49146 whole entry, looked up): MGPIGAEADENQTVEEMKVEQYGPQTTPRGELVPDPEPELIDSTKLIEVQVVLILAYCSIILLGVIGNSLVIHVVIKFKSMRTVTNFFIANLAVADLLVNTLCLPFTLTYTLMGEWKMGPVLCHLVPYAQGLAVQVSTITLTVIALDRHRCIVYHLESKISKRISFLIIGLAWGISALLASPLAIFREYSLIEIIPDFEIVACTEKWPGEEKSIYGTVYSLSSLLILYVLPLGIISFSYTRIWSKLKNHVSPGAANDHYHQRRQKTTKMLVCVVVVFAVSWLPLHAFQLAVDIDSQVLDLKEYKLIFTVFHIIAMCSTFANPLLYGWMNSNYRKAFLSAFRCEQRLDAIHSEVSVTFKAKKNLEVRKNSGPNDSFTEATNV
Type-1 angiotensin II receptor (Homo sapiens), sequence (P30556 whole entry, looked up): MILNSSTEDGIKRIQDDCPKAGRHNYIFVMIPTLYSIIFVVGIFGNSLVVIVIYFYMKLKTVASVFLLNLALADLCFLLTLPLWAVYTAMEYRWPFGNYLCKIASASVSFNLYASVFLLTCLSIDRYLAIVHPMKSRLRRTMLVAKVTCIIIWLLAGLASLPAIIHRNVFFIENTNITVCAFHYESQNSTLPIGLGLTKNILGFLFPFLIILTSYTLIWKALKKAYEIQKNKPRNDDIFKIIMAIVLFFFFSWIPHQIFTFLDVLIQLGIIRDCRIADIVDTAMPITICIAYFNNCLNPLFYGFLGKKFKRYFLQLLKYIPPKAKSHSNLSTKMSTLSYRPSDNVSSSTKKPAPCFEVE
human Adrenergic, Beta 1 Receptor (Adrb1), ADRB1 (gene 153), sequence (P08588 whole entry, looked up): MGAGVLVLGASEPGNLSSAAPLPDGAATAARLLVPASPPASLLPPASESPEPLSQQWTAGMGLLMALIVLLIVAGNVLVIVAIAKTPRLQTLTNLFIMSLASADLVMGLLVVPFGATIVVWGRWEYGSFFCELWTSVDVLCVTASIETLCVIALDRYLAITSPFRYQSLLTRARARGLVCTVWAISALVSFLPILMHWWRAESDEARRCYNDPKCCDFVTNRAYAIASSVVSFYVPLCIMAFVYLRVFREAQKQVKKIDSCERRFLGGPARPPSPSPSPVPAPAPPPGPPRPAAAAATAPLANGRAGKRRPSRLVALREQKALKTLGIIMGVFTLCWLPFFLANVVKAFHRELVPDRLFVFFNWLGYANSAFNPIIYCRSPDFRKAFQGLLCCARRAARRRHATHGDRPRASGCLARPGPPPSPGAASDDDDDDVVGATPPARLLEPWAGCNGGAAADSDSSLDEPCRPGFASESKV
human Opioid Receptor Delta 1 (Opiate D1), OPRD1 (gene 4985), sequence (P41143 whole entry, looked up): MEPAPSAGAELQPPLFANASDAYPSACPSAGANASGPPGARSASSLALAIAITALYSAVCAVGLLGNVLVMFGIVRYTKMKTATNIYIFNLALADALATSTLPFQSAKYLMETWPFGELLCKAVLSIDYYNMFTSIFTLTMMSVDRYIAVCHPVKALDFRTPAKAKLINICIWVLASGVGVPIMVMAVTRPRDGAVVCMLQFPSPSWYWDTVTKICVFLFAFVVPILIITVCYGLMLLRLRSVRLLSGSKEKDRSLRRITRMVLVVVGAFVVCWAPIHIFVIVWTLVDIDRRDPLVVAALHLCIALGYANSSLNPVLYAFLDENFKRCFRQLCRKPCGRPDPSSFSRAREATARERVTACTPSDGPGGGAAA
human Neurokinin, NK2 Receptor, TACR2 (gene 6865), sequence (P21452 whole entry, looked up): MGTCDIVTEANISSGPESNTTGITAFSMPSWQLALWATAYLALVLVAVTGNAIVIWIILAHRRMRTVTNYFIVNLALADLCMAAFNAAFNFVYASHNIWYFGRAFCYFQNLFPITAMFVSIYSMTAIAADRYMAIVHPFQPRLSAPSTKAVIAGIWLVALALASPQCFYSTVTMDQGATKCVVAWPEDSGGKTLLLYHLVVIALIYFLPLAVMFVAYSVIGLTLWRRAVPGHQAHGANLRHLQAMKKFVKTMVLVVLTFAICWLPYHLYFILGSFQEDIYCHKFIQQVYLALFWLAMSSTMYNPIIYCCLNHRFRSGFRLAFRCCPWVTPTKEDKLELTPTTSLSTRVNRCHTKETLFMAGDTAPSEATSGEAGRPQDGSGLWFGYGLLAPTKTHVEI
human Adrenergic, Alpha 2c Receptor (Adra2C), ADRA2C (gene 152), sequence (P18825 whole entry, looked up): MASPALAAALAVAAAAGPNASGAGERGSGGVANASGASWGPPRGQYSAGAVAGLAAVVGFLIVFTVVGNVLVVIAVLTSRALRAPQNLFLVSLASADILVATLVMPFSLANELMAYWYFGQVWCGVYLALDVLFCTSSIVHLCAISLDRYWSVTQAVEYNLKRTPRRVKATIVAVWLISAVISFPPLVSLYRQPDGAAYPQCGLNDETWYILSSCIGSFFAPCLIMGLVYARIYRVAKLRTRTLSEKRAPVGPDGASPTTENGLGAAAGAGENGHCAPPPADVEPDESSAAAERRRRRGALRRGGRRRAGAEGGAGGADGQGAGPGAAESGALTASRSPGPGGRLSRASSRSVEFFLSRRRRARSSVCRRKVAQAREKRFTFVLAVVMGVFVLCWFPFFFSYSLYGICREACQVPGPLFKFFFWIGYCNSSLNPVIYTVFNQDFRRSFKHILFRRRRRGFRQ

`N#Cc1c(Cl)c(Cl)c(Cl)c(C#N)c1Cl`: the molecule was classed as inactive in test [1]. The half-maximal activity concentration (AC50) in [2] was 15.5 µM (active).

Regarding `Oc1cc(Cl)ccc1Oc1ccc(Cl)cc1Cl`, the AC50 was 37.5 µM (active) in test [3]; 6.8 µM (active) in [4]; 25 µM (active) in [2]; 25.5 µM (active) in test [8]; 10.7 µM (active) and 25.5 µM (active) and 9.39 µM (active) in test [9]. In addition, the outcome in test [5], in [6], in [2], in test [7] and in test [9] was inactive.

On to `CCCN(CCOc1c(Cl)cc(Cl)cc1Cl)C(=O)n1ccnc1`, for which the AC50 in test [4] is 4.96 µM (active). Moreover, the molecule was called inactive in test [10], in test [8] and in test [9].

`CC(C)(C)C(O)C(Oc1ccc(Cl)cc1)n1cncn1` (centres undefined): the call in test [11] was inactive.

On to `CCc1ccc(C(=O)NN(C(=O)c2cc(C)cc(C)c2)C(C)(C)C)cc1`, for which the molecule was classed as inactive in test [12], in test [10] and in test [7]. For the same molecule, the results for the AC50 in [13] and in test [14] were 0.194 µM (active) and 0.152 µM (active), respectively.

Take `O=C1c2ccccc2C(=O)N1SC(Cl)(Cl)Cl`: the result in [15] was inactive. Besides, the AC50 in test [2] is 13.3 µM (active).

With `O=S(=O)(O)C(F)(F)C(F)(F)C(F)(F)C(F)(F)C(F)(F)C(F)(F)C(F)(F)C(F)(F)F`, the AC50 was 37 µM (active) and 31.2 µM (active) and 29.9 µM (active) in test [3]; 49.6 µM (active) in test [1]; 25 µM (active) and 16.3 µM (active) and 24 µM (active) in [16]; 7.24 µM (active) in [6]; 30.1 µM (active) [middle of 4 runs] in test [10]; 15.8 µM (active) in test [11]. For the same molecule, the molecule was called inactive in [1], in [16], in test [5], in test [17], in [8] and in [9].

`CCOC1Oc2ccc(OS(C)(=O)=O)cc2C1(C)C` (centres undefined): in test [17], the outcome was inactive.

As for `CNC(=O)Oc1cccc(N=CN(C)C)c1`, the molecule was classed as inactive in test [16].

With `O=C(O)CCCOc1ccc(Cl)cc1Cl`, in test [12], the molecule was called inactive.

Regarding `COP(=S)(OC)Oc1ccc([N+](=O)[O-])cc1`, the AC50 in [18] was 12.5 µM (active); in test [7] it was 12.1 µM (active); in [17], 0.043 µM (active). Besides, the molecule was classed as inactive in test [10] and in test [14].

What is called AC50 is the concentration giving half of the maximal activity seen.
